# Laboratory results published in paper PMC4081100, “A DNA-binding-site landscape and regulatory network analysis for NAC transcription factors in Arabidopsis thaliana”.
# Experiments:
# Test in all cases: universal protein binding microarray (PBM); transcription factors of Arabidopsis thaliana; high values mean tight binding
# [1] = molecular target: T1, GST-ATAF1 NAC domain (Arabidopsis thaliana, UniProt Q39013 7-158); details: protein: recombinant; tags: GST; chain copies: 2; dsDNA, one strand shown
# T1 sequence: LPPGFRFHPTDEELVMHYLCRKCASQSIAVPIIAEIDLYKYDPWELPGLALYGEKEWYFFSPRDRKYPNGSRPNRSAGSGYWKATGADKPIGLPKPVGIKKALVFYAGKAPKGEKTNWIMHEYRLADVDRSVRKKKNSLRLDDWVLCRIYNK
# How it was run: (§1)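 Each value is a normalised enrichment score (E-score) describing binding. The GST-tagged proteins, NAC-domain, full-length or DNA-binding-domain, were induced in cells (zinc-finger proteins with zinc acetate added) and purified on glutathione–Sepharose 4B. They were applied at 200 to 500 nM final, in duplicate, to double-stranded custom all-10-mer Agilent 4 × 180K arrays, and gapped and ungapped 8-mers were scored.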
# [2] = molecular target: T2, GST-ANAC092(1-285) full length (Arabidopsis thaliana, UniProt Q9FKA0 1-285); details: protein: recombinant; tags: GST; chain copies: 2; dsDNA, one strand shown
# T2 sequence: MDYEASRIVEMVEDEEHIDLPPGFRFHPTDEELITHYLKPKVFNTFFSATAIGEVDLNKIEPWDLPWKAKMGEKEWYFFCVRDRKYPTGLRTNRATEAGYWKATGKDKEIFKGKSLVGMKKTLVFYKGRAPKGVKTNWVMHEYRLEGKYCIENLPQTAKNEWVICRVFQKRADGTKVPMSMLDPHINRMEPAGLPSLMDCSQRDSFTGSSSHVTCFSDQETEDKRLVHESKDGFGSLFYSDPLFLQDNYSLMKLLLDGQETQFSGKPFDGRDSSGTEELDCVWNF
# How it was run: as §1
# [3] = molecular target: T3, GST-SND1(1-203) (Arabidopsis thaliana, UniProt Q9LPI7 1-203); details: protein: recombinant; tags: GST; chain copies: 2; dsDNA, one strand shown
# T3 sequence: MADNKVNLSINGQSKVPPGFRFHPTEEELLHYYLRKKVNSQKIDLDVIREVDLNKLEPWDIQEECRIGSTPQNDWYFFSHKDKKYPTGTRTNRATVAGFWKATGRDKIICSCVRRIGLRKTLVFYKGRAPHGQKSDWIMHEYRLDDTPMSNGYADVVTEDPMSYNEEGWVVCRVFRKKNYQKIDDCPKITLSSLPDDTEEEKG
# How it was run: as §1
# [4] = molecular target: GST-WRKY1(266-371) (Arabidopsis thaliana, UniProt Q9SI37 266-371); details: protein: recombinant; tags: GST; dsDNA, one strand shown
# How it was run: as §1
# [5] = molecular target: T4, GST-ANAC092(1-176) (Arabidopsis thaliana, UniProt Q9FKA0 1-176); details: protein: recombinant; tags: GST; chain copies: 2; dsDNA, one strand shown
# T4 sequence: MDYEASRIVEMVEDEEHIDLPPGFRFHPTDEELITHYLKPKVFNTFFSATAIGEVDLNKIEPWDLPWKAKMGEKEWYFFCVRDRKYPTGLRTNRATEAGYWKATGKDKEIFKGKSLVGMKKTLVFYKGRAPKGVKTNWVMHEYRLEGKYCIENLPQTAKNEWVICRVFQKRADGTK
# How it was run: as §1
# [6] = molecular target: T5, GST-ANAC019 NAC domain (Arabidopsis thaliana, UniProt Q9C932 14-162); details: protein: recombinant; tags: GST; chain copies: 2; dsDNA, one strand shown
# T5 sequence: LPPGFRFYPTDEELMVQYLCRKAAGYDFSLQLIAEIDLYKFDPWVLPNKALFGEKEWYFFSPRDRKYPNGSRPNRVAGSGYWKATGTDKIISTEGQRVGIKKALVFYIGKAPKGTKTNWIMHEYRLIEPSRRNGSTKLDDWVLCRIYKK
# How it was run: as §1
# [7] = molecular target: T6, GST-NTL8 NAC domain (Arabidopsis thaliana, UniProt Q9XIN7 14-156); details: protein: recombinant; tags: GST; chain copies: 2; dsDNA, one strand shown
# T6 sequence: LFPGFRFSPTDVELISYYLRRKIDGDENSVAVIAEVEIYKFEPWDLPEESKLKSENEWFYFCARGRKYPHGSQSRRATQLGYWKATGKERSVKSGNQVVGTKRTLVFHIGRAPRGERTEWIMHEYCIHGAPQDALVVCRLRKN
# How it was run: as §1
# [8] = molecular target: GST-NTL6(1-168) (Arabidopsis thaliana, UniProt Q9SCK6 1-168); details: protein: recombinant; tags: GST; chain copies: 2; dsDNA, one strand shown
# How it was run: as §1
# [9] = molecular target: T7, GST-NAP(1-166) (Arabidopsis thaliana, UniProt O49255 1-166); details: protein: recombinant; tags: GST; chain copies: 2; dsDNA, one strand shown
# T7 sequence: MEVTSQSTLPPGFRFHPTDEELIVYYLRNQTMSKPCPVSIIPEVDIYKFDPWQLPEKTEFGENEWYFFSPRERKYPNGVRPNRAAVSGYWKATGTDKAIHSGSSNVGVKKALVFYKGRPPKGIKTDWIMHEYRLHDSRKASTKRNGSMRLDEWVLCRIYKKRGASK
# How it was run: as §1
# [10] = molecular target: T8, GST-NST2(1-184) (Arabidopsis thaliana, UniProt Q9M274 1-184); details: protein: recombinant; tags: GST; chain copies: 2; dsDNA, one strand shown
# T8 sequence: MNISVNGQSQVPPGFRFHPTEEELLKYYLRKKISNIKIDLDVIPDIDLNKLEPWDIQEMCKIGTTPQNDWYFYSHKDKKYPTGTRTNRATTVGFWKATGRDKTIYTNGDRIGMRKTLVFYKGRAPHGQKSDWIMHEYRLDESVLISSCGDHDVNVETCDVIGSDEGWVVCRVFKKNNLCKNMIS
# How it was run: as §1
# [11] = molecular target: T9, GST-ANAC055(1-171) (Arabidopsis thaliana, UniProt Q9LDY8 1-171); details: protein: recombinant; tags: GST; chain copies: 2; dsDNA, one strand shown
# T9 sequence: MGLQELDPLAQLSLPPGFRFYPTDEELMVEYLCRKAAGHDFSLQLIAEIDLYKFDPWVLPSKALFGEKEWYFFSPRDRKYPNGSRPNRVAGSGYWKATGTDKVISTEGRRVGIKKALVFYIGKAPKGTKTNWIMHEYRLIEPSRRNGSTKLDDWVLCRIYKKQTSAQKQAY
# How it was run: as §1
# Chain of GST-NTL6(1-168) (Q9SCK6 1-168): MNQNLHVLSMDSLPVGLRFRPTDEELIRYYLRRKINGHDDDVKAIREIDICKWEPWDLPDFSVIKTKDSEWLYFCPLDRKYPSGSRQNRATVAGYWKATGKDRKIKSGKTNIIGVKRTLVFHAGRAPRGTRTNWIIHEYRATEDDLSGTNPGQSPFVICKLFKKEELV
# Chain of GST-WRKY1(266-371) (Q9SI37 266-371): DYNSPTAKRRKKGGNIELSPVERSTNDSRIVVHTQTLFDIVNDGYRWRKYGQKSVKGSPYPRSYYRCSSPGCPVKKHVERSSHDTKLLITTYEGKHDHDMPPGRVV
sequence,measurement,setting,value
TAAAGTCA,binding signal,[1],0.0969 E-score
same,binding signal,[2],0.0547 E-score
same,binding signal,[3],0.0751 E-score
same,binding signal,[4],0.465 E-score
CTGTTGAC,binding signal,[5],0.105 E-score
same,binding signal,[6],0.107 E-score
same,binding signal,[2],0.0644 E-score
same,binding signal,[3],0.0669 E-score
same,binding signal,[4],0.48 E-score
CTTTGACC,binding signal,[5],0.051 E-score
same,binding signal,[3],0.0526 E-score
same,binding signal,[4],0.488 E-score
TCAGTCAA,binding signal,[1],0.0626 E-score
same,binding signal,[7],0.0655 E-score
same,binding signal,[3],0.0688 E-score
same,binding signal,[4],0.473 E-score
GGGGGAAA,binding signal,[5],0.117 E-score
same,binding signal,[8],0.314 E-score
same,binding signal,[6],0.12 E-score
same,binding signal,[2],0.139 E-score
same,binding signal,[7],0.472 E-score
same,binding signal,[3],0.147 E-score
ACGTTGAC,binding signal,[2],0.144 E-score
same,binding signal,[9],0.0955 E-score
same,binding signal,[3],0.127 E-score
same,binding signal,[4],0.489 E-score
GCGTCAAC,binding signal,[5],0.119 E-score
same,binding signal,[6],0.0778 E-score
same,binding signal,[2],0.109 E-score
same,binding signal,[10],0.0734 E-score
same,binding signal,[3],0.192 E-score
same,binding signal,[4],0.443 E-score
CTTGACCC,binding signal,[7],0.0908 E-score
same,binding signal,[3],0.0887 E-score
same,binding signal,[4],0.477 E-score
GTCAGTCA,binding signal,[2],0.1 E-score
same,binding signal,[3],0.0958 E-score
same,binding signal,[4],0.426 E-score
CGTCAAAG,binding signal,[5],0.0844 E-score
same,binding signal,[6],0.0986 E-score
same,binding signal,[2],0.149 E-score
same,binding signal,[10],0.102 E-score
same,binding signal,[3],0.199 E-score
same,binding signal,[4],0.427 E-score
TCAAGTCA,binding signal,[11],0.0629 E-score
same,binding signal,[1],0.0801 E-score
same,binding signal,[2],0.196 E-score
same,binding signal,[10],0.057 E-score
same,binding signal,[3],0.171 E-score
same,binding signal,[4],0.453 E-score
GAAGTAAC,binding signal,[5],0.249 E-score
same,binding signal,[8],0.381 E-score
same,binding signal,[11],0.106 E-score
same,binding signal,[1],0.0921 E-score
same,binding signal,[2],0.325 E-score
same,binding signal,[10],0.301 E-score
same,binding signal,[7],0.413 E-score
same,binding signal,[3],0.333 E-score
AGCGTTGA,binding signal,[8],0.0737 E-score
same,binding signal,[2],0.0576 E-score
same,binding signal,[10],0.0637 E-score
same,binding signal,[3],0.0527 E-score
same,binding signal,[4],0.401 E-score
GTCAAGAA,binding signal,[5],0.0716 E-score
same,binding signal,[11],0.0615 E-score
same,binding signal,[1],0.114 E-score
same,binding signal,[2],0.124 E-score
same,binding signal,[9],0.0595 E-score
same,binding signal,[10],0.0986 E-score
same,binding signal,[3],0.052 E-score
same,binding signal,[4],0.436 E-score
GTCAAGCA,binding signal,[2],0.106 E-score
same,binding signal,[3],0.0699 E-score
same,binding signal,[4],0.44 E-score
AGTCAGAA,binding signal,[2],0.0656 E-score
same,binding signal,[9],0.0823 E-score
same,binding signal,[10],0.119 E-score
same,binding signal,[3],0.101 E-score
same,binding signal,[4],0.416 E-score
AAGGAAGC,binding signal,[5],0.219 E-score
same,binding signal,[8],0.43 E-score
same,binding signal,[11],0.0894 E-score
same,binding signal,[2],0.13 E-score
same,binding signal,[10],0.185 E-score
same,binding signal,[7],0.188 E-score
same,binding signal,[3],0.175 E-score
